The values that follow come from PubChem BioAssay (NCATS).

Structures are written as SMILES. Several values for one entry are separate records, joined by “and”; a condition that tells them apart may be missing. Equal values may be shown once. Results filed as inconclusive are left out. Activity calls are given as the source filed them. Unless noted, calls come from the whole dose curve.

Assay [1] addresses Bile acid receptor (Homo sapiens) (UniProt Q96RI1). As to the kind of experiment: qHTS assay for small molecule agonists of farnesoid X receptor signaling (AID 588527).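 Note: series mostly up to about 77 µM; 0% = vehicle basal and 100% = reference agonist.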 The following applies: HEK293T FXR-UAS-bla, beta-lactamase ratio, 16 h; activation: stronger effect = higher value. Summed up:
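Read-out: beta-lactamase reporter fluorescence with CCF4 substrate in GeneBLAzer FXR-UAS-bla HEK293T cells, after 16 h compound exposure at 37 C. Response scaled between DMSO basal (0%) and chenodeoxycholic acid at 100 uM (100%).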

Assay [2] is described as follows: qHTS assay for small molecule antagonists of retinoid X receptor alpha signaling (AID 588546; active = well fitted inhibition curve with a large enough effect in the signal ratio, with a control signal flat, not every such curve was filed as active; the % refers to the signal ratio; note: potency is the fitted concentration of half-maximal effect;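 for max response: cells stimulated with 9-cis-retinoic acid as agonist; % is set by controls: 0 for no effect and ±100 for the full control effect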). The conditions noted are these: HEK293T RXRa-UAS-bla, beta-lactamase ratio, antagonist mode; measured here: W530 green channel, cytotoxicity proxy. Summed up:
(§1)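 Beta-lactamase reporter inhibition, read as CCF4 fluorescence ratio (ex 405, em 460/530 nm) after 2 h at RT. HEK293T UAS-bla cells, 2500/well, were stimulated with 9-cis-RA at 500 or 100 nM final alongside test compound for 18 h at 37 C.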

Assay [3] deals with Retinoic acid receptor RXR-alpha (Homo sapiens) (UniProt P19793). The description is as above. The conditions noted are these: HEK293T RXRa-UAS-bla, beta-lactamase ratio, antagonist mode. The method in brief: as §1
Assay [4] in a line: qHTS assay for small molecule agonists of the antioxidant response element (ARE) signaling pathway (AID 651741; active = well fitted activation curve with a large enough effect in the signal ratio; the % refers to the signal ratio; note: potency is the fitted concentration of half-maximal effect). Summed up:
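Reporter: beta-lactamase under ARE, stably in HepG2. Exposure: 16 h, 37 C, compounds delivered in DMSO by pin tool after 5 h cell preincubation. Readout: FRET substrate fluorescence after 2 h at RT.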

The nature of assay [5]: qHTS assay for environmental chemicals that activate the Aryl hydrocarbon Receptor (AhR) signaling pathway (AID 651777; active = well fitted curve in the direction sought with a large enough effect; an effect the other way counts as inactive or inconclusive; note: % of control where 0% means no effect; nearly all actives have a fitted effect of over 15% in size). The following applies: 1A2-DRE human hepatoma cells, luciferase, 24 h; activation: stronger effect = higher value. The method in brief: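 Measured luciferase activity, read 30 min after One-Glo addition at room temperature, from human hepatoma cells bearing a dioxin response element–CYP1A2 promoter reporter and exposed to compound for 24 hr at 37 C.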

For assay [6], the target named is Peroxisome proliferator-activated receptor alpha (Homo sapiens) (UniProt Q07869). Kind of assay: qHTS assay for small molecule agonists of the peroxisome proliferator-activated receptor alpha (PPARalpha) signaling pathway (AID 651778; active = well fitted curve in the direction sought with a large enough effect; an effect the other way counts as inactive or inconclusive; note: % of control where 0% means no effect). The conditions noted are these: PathHunter PPARalpha complementation, chemiluminescence, 6 h; max response: stronger effect = higher value. The method in brief: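 Cells plated at 2,000/well and held overnight at 37 C, 5% CO2, then compound added by pin tool for 6 hr; after PathHunter detection reagent and 60 min at room temperature, chemiluminescence from enzyme complementation was read.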
Background: In qHTS, concentration-response curves come from the screen itself.

Assay [7] can be described thus: qHTS assay for small molecule agonists of the antioxidant response element (ARE) signaling pathway measured by Nrf2-dependant transcriptional activity (AID 720636; active = well fitted curve in the direction sought with a large enough effect in the repeat runs; an effect the other way counts as inactive or inconclusive; note: potency is the fitted concentration of half-maximal effect;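 for activation: HepG2 cells with an ARE-driven luciferase reporter; % of control where 0% means no effect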). The method in brief:
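In HepG2 cells engineered with an Nrf2-responsive luciferase gene, ARE induction was quantified as luminescence after 16 hr compound treatment at 37 C.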

Assay [8] is described as follows: qHTS assay for cell viability of the p53RE-bla HCT-116 cell line (AID 743292; active = well fitted curve in the direction sought with a large enough effect; an effect the other way counts as inactive or inconclusive; note: % is set by controls: 0 for no effect and ±100 for the full control effect; nearly all actives have a fitted effect of over 55% in size). The method in brief: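 Intracellular ATP of p53RE-bla HCT-116 cells measured by luciferase luminescence following 16 h compound incubation at 37 C; DMSO-only wells served as vehicle controls.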
Assay [9] concerns the target Peroxisome proliferator-activated receptor delta (Homo sapiens) (UniProt Q03181). Kind of assay: qHTS assay for small molecule agonists of peroxisome proliferator-activated receptor delta signaling (AID 588534).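 Note: 0% = DMSO basal wells and 100% = positive control agonist at 10 µM.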 The method in brief: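 Agonist-mode beta-lactamase reporter readout (CCF4 dye, 2 h at RT) after 18 h at 37 °C exposure to a titration; Hill-equation fitting gave EC50 and maximal response.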

Assay [10] addresses Vitamin D3 receptor (Homo sapiens) (UniProt P11473). As to the kind of experiment: qHTS assay for small molecule agonists of vitamin D receptor signaling (AID 588543).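 Note: 0% = DMSO basal and 100% = reference agonist control.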 Summed up: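 GeneBLAzer VDR-UAS-bla HEK293T cells in 2% charcoal-stripped FBS medium were dosed with compound titrations for 16 h at 37 °C; CCF4 β-lactamase readout (405 nm ex, 460/530 nm em). EC50 and efficacy from Hill fits, normalized to 50 nM calcitriol (100%) and DMSO (0%).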

Assay [11] deals with Retinoic acid receptor RXR-alpha (Homo sapiens) (UniProt P19793). Kind of assay: qHTS assay for small molecule agonists of retinoid X receptor alpha signaling (AID 588544).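 Note: 0% = DMSO basal wells and 100% = reference agonist.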
Assay [12] concerns the target Thyroid hormone receptor beta (Homo sapiens) (UniProt P10828). Kind of assay: qHTS assay for small molecule agonists of thyroid hormone receptor beta signaling (AID 588545). The method in brief:
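TR-UAS-bla-GripTite HEK 293 cells in medium with 2% charcoal/dextran FBS, 0.1 mM NEAA and 1 mM sodium pyruvate were treated with titrated compounds for 18 hrs at 37 C. Beta-lactamase reporter was read with CCF4 dye (ex 405, em 460/530 nm); EC50 from Hill fits.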

For assay [13] the target is unchanged. Kind of assay: qHTS assay for small molecule antagonists of thyroid hormone receptor beta signaling (AID 588547; active = well fitted inhibition curve with a large enough effect in the signal ratio, with a control signal flat, not every such curve was filed as active; the % refers to the signal ratio; note: potency is the fitted concentration of half-maximal effect;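 for activity change % (negative = inhibition): cells stimulated with 0.4 nM T3 agonist during compound exposure; series mostly up to about 77 µM; % is set by controls: 0 for no effect and ±100 for the full control effect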). The following applies: TR-UAS-bla HEK293, beta-lactamase ratio, antagonist mode, 18 h. Summed up:
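TR-UAS-bla GripTite HEK293 cells in 2% charcoal/dextran FBS medium were preincubated 4 h at 37 C, given compound (0.59 nM to 92 uM) plus 0.4 nM T3 (final) for 18 h, then CCF4 for 2 h at RT; Hill fit gave IC50.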

A short description of assay [14]: qHTS assay for cell viability of HEK293 cells (AID 743288; active = well fitted curve in the direction sought with a large enough effect; an effect the other way counts as inactive or inconclusive; note: % is set by controls: 0 for no effect and ±100 for the full control effect; nearly all actives have a fitted effect of over 50% in size). The conditions noted are these: ATP luminescence (CellTiter-Glo), 18 h; max response: stronger effect = lower value. Summed up: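 After 18 h compound exposure at 37 C, parental HEK293 cells (2,000/well) are lysed with CellTiter-Glo and luminescence is read following 30 min at room temperature.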
A short description of assay [15]: qHTS assay for small molecule activators of the p53 signaling pathway (AID 651743; active = well fitted activation curve with a large enough effect in the signal ratio, not every such curve was filed as active; the % refers to the signal ratio; note: potency is the fitted concentration of half-maximal effect). The following applies: HCT-116 p53RE-bla, beta-lactamase FRET ratio, 16 h; activation: stronger effect = higher value. Summed up: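 Agonist-mode quantitative HTS in HCT-116 cells carrying a p53-response-element beta-lactamase reporter; 16 h compound treatment at 37 C, then FRET substrate loading for 2 h at room temperature and fluorescence read.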

A short description of assay [16]: qHTS assay for small molecule agonists of the antioxidant response element (ARE) signaling pathway measured by Nrf2-dependant transcriptional activity - cell viability counter screen (AID 720653; active = well fitted curve in the direction sought with a large enough effect in the repeat runs; an effect the other way counts as inactive or inconclusive; note: % is set by controls: 0 for no effect and ±100 for the full control effect). The following applies: ARE-bla HepG2 viability, CellTiter-Glo ATP luminescence, 16 h; max response: stronger effect = lower value. The method in brief:
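ARE-bla HepG2 cells (2,000/well) rested 5 hrs at 37C/5% CO2, then exposed to compounds in DMSO for 16 hrs. Viability was read in the same wells as intracellular ATP by luminescence, 30 min at room temperature after reagent addition.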

In assay [17] the target is Nuclear receptor subfamily 1 group I member 2 (Rattus norvegicus) (UniProt Q9R1A7). Kind of assay: qHTS assay for small molecule activators of the rat pregnane X receptor (rPXR) signaling pathway (AID 651751; call rule not given here; note: 0% is about no effect). The conditions noted are these: rPXR reporter cells, luciferase (One-Glo), 24 h.
Chain of Nuclear receptor subfamily 1 group I member 2 (Rattus norvegicus) (Q9R1A7 whole entry, looked up): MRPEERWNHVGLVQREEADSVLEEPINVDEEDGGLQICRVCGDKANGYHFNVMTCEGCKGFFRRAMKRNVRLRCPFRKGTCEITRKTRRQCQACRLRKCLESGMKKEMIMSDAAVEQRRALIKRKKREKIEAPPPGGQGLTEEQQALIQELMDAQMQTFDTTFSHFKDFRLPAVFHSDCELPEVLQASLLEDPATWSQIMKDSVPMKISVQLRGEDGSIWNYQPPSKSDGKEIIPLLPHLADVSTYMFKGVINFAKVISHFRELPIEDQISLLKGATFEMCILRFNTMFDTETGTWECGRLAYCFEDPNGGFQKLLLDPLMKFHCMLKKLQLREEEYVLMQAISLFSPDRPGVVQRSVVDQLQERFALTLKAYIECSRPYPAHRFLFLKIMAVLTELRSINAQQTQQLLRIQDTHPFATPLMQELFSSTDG

Chain of Bile acid receptor (Homo sapiens) (Q96RI1 whole entry, looked up): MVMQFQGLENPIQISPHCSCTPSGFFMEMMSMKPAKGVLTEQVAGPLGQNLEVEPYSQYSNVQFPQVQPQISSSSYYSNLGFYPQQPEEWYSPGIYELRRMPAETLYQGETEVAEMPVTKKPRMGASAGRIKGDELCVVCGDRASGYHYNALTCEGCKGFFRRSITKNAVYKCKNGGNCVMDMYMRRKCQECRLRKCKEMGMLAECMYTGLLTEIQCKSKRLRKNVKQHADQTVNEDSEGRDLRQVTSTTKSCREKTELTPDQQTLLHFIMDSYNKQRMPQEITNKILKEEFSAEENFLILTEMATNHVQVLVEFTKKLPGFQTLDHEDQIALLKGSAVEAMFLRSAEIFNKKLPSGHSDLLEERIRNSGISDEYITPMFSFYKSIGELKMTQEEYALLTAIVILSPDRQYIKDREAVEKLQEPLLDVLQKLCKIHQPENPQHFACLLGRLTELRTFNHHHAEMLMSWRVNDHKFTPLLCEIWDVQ
Chain of Thyroid hormone receptor beta (Homo sapiens) (P10828 whole entry, looked up): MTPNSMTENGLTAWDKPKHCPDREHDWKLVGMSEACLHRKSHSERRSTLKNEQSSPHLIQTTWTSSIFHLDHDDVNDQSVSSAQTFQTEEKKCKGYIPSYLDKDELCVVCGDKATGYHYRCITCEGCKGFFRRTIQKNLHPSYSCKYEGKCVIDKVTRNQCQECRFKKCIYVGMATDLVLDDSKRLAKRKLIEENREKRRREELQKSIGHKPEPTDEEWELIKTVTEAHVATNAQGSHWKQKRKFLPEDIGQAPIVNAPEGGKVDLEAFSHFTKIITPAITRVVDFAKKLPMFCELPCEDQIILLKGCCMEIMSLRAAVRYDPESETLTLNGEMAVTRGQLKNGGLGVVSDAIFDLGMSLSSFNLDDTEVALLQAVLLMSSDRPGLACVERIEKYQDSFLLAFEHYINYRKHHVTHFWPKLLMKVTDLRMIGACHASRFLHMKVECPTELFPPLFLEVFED
Chain of Retinoic acid receptor RXR-alpha (Homo sapiens) (P19793 whole entry, looked up): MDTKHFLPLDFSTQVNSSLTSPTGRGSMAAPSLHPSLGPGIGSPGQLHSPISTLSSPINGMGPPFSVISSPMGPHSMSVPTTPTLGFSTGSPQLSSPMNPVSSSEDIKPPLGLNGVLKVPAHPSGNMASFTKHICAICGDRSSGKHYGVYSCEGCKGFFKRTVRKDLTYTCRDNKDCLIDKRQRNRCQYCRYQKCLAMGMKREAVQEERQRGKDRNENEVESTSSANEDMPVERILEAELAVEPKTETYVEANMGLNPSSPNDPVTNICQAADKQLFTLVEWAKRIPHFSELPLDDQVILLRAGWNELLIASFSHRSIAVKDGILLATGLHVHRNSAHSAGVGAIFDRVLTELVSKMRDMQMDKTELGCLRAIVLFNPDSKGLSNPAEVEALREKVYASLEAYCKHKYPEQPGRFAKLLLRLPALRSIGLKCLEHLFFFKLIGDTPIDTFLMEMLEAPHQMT
Chain of Peroxisome proliferator-activated receptor alpha (Homo sapiens) (Q07869 whole entry, looked up): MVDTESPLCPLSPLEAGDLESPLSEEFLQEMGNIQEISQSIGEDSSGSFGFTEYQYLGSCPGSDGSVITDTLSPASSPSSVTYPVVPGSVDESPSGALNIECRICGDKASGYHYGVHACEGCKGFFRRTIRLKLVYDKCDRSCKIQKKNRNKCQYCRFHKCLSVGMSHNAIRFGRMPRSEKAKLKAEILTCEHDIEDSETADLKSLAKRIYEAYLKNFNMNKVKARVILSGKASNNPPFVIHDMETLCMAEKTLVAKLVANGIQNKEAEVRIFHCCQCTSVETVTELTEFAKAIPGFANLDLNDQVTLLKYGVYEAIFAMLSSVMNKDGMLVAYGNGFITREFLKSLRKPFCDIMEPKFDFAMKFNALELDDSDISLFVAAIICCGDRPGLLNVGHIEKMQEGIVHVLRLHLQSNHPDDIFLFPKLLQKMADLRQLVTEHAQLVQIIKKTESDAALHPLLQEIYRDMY
Chain of Peroxisome proliferator-activated receptor delta (Homo sapiens) (Q03181 whole entry, looked up): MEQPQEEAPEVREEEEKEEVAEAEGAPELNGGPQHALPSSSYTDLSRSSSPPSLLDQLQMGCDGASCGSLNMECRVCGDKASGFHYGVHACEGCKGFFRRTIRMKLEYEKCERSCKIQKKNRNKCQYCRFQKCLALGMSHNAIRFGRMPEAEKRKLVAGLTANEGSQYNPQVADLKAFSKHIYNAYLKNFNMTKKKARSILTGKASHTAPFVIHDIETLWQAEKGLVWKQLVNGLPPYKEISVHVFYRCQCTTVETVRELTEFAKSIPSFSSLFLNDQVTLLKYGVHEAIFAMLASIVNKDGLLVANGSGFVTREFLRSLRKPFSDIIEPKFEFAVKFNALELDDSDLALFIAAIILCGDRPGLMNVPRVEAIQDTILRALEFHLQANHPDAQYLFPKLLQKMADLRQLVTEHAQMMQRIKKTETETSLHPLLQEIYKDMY
Chain of Vitamin D3 receptor (Homo sapiens) (P11473 whole entry, looked up): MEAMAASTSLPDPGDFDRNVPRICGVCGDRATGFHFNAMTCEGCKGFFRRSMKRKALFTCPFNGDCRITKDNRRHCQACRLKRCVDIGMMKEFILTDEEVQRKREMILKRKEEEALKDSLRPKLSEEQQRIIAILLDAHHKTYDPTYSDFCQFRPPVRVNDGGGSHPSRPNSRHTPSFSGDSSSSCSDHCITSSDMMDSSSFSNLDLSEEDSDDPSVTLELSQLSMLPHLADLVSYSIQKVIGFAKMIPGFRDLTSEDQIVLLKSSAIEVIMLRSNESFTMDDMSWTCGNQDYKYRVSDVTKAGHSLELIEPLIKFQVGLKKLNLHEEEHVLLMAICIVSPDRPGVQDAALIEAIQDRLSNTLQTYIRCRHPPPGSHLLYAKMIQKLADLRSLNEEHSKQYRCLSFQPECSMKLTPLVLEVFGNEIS

As for `Fc1ccc(Oc2ccnc3cc(Cl)cc(Cl)c23)cc1`, the activation is -3.06% (inactive) in assay [1] and 15% (inactive) in [5]. Besides, the max response is 20.3% in assay [2] and 3.62% (inactive) in assay [6]. Further, the Potency in [3] was 39.8 µM (active); in [4], 21.7 µM (active); in assay [7] it was 34.4 µM (active). In addition, the Potency entry in [8] was “inactive”.
As for `CSC1=N[C@@](C)(c2ccccc2)C(=O)N1Nc1ccccc1`, the activation in [1] was 1.54% (inactive); in assay [5], -5.24% (inactive). In addition, the compound was classed as inactive in [9] and in [10]. Further, the Potency entry in [11], in [12], in assay [7] and in assay [8] was “inactive” throughout. Further, the activity change % (negative = inhibition) in [13] is -28.6% (inactive). Moreover, the Potency in assay [4] is 6.86 µM (active). In addition, the max response in [6] is -0.163% (inactive); in assay [14], -18% (inactive).
`Cc1ccc(S(N)(=O)=O)cc1`: in assay [1], the activation was 0.771% (inactive) and -1.64% (inactive). The call in assay [9] was inactive.
For `O=C(O)c1ccccc1Cl`, the activation in [1] was 1.39% (inactive). Also, in assay [9], the result was inactive.
Take `O=P(O)(O)O`: the activation in [1] was 0.993% (inactive).
On to `NN(c1ccccc1)c1ccccc1`, for which the activation in [1] is -1.98% (inactive). In addition, the outcome in assay [9] was inactive.
For the compound `COC(=O)N(OC)c1ccccc1COc1ccn(-c2ccc(Cl)cc2)n1`, the values for the activation in assay [1] and in assay [5] were 11.5% (inactive) and 10.6% (inactive), respectively. Besides, the compound was called inactive in assay [10]. Also, the Potency entry in assay [11], in assay [12], in assay [7] and in [8] was “inactive” each time. Further, the max response in assay [2] is -0.714%; in [6], -0.36% (inactive); in [16], -16.5% (inactive); in assay [17], -12.5% (inactive). In addition, the Potency in assay [3] is 3.16 µM (active); in assay [13], 6.31 µM (active); in [4], 5.45 µM (active); in assay [15], 5.01 µM (active).
For `CCCCCCCC[Si](Cl)(Cl)Cl`, the activation in assay [1] is 0.799% (inactive). For the same compound, the compound was called inactive in assay [9].
Taken in the same sequence, the figures for `CC(C)O` were -0.657% (inactive) and “inactive”.
Taken in the same sequence, the figures for `Oc1c(Cl)ccc(Cl)c1Cl` were -2.11% (inactive) and “inactive”.
For `O=C1CCC(=O)O1` the same measures were -2.49% (inactive) and “inactive”.
As for `CC(C)O.CC(C)O.CC(C)O.CC(C)O.[Ti]`, the activation in [1] was -5.62% (inactive). Also, in [9], the compound was called inactive.
`CCCCCCOCCOCCO`: the activation in [1] was -1.2% (inactive). Besides, the outcome in [9] was inactive.
For `O=C(O)C(Oc1ccc(Cl)cc1)Oc1ccc(Cl)cc1` the same measures were -1.96% (inactive) and “inactive”.
Taken in the same sequence, the figures for `OCc1cccc(Oc2ccccc2)c1` were -0.998% (inactive) and “inactive”.
Taken in the same sequence, the figures for `Nc1ccc(N)c2c1C(=O)c1c(N)ccc(N)c1C2=O` were -0.332% (inactive) and “inactive”.
In the case of `O=C(O)c1ccc(O)cc1O`, in assay [1], the activation is 1.07% (inactive) and -1.82% (inactive). Moreover, the compound was classed as inactive in [9].
